# Measured values published in PubChem BioAssay (EPA / NIEHS).
# Activity calls are given as the source filed them. How the source made its calls: active means hit-call score of the fitted dose curve at least 0.9, where 1 is the maximum; inactive means score below 0.9.
# Read-out: CD40, CD40 (gene 958)
# Experiment: BSK_SAg_CD40: BioMAP Diversity Plus: SAg Assay for CD40 Biomarker Activity (AID 2283088)
# Settings: primary human HUVEC with PBMC; actives raise or lower the signal
# Summary of the method: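 Compounds were dosed onto a human primary endothelial–PBMC co-culture, and after 24 h CD40 was quantified by ELISA using a fluorescence signal. Activity in either direction was fitted relative to DMSO.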
SMILES,outcome,AC50
COP(=O)(NC(C)=O)SC (stereo unspecified),inactive,
CN1COCN(Cc2cnc(Cl)s2)C1=N[N+](=O)[O-],,3.79 µM (active)
CC1=NNC(=O)N(/N=C/c2cccnc2)C1,inactive,
CNC(=O)Oc1cccc2c1OC(C)(C)O2,inactive,
CCCSP(=O)(OCC)SCCC,inactive,
CCCCOC(=O)[C@@H](C)Oc1ccc(Oc2ccc(C#N)cc2F)cc1,inactive,
CCOP(=O)(NC(C)C)Oc1ccc(SC)c(C)c1 (stereo unspecified),inactive,
CCOP(=O)(OCC)Oc1cc(C)nc(C(C)C)n1,inactive,
COc1ccc(C(=CC(=O)N2CCOCC2)c2ccc(Cl)cc2)cc1OC,,6.93 µM (active)
C[N+]1(C)CCCCC1,inactive,
CCCCN(CC)c1c([N+](=O)[O-])cc(C(F)(F)F)cc1[N+](=O)[O-],,29.1 µM (active)
CCCCSP(=O)(SCCCC)SCCCC,inactive,
CCCCOC(=O)c1ccccc1C(=O)O,inactive,
CCCOc1nn(C(=O)NS(=O)(=O)c2ccccc2C(=O)OC)c(=O)n1C,inactive,
CSc1nnc(C(C)(C)C)c(=O)n1N,inactive,
CCOC(=O)CC(SP(=O)(OC)OC)C(=O)OCC (stereo unspecified),inactive,
C#CC(C)(C)NC(=O)c1cc(Cl)cc(Cl)c1,inactive,

# Read-out: CD69, CD69 (gene 969)
# Experiment: BSK_SAg_CD69: BioMAP Diversity Plus: SAg Assay for CD69 Biomarker Activity (AID 2283089);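 on AC50: cell surface CD69 protein quantified by ELISA with fluorescence detection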
# Settings: primary human HUVEC with PBMC; actives raise or lower the signal
# Summary of the method: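 Primary human vascular co-culture (umbilical vein endothelium with peripheral blood mononuclear cells) exposed to test chemical for 24 h. CD69 levels quantified by fluorescence ELISA; DMSO served as negative control for bidirectional fitting.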
SMILES,outcome,AC50
COP(=O)(NC(C)=O)SC (stereo unspecified),inactive,
CCOP(=O)(SC(C)CC)N1CCSC1=O (stereo unspecified),inactive,
Cc1ccn2nc(S(=O)(=O)Nc3c(F)cccc3F)nc2n1,inactive,
CN1COCN(Cc2cnc(Cl)s2)C1=N[N+](=O)[O-],inactive,
CC1=NNC(=O)N(/N=C/c2cccnc2)C1,inactive,
CNC(=O)Oc1cccc2c1OC(C)(C)O2,inactive,
S=C1NCCN1,inactive,
CCCSP(=O)(OCC)SCCC,inactive,
CCCCOC(=O)[C@@H](C)Oc1ccc(Oc2ccc(C#N)cc2F)cc1,inactive,
CCOC(=O)COc1cc(-c2nn(C)c(OC(F)F)c2Cl)c(F)cc1Cl,,3.97 µM (active)
FC(F)C(F)(F)OCC(Cn1cncn1)c1ccc(Cl)cc1Cl (stereo unspecified),,30 µM (active)
CCC(=O)Nc1ccc(Cl)c(Cl)c1,inactive,
CSc1nc(NC(C)C)nc(NC(C)C)n1,inactive,
CCOP(=O)(NC(C)C)Oc1ccc(SC)c(C)c1 (stereo unspecified),inactive,
CCOP(=S)(OCC)Oc1ccc([N+](=O)[O-])cc1,,32.4 µM (active)
CCOP(=O)(OCC)Oc1cc(C)nc(C(C)C)n1,inactive,
CC[C@H](C)[C@H]1O[C@]2(C=C[C@@H]1C)C[C@@H]1C[C@@H](C/C=C(\C)[C@@H](O[C@H]3C[C@H](OC)[C@@H](O[C@H]4C[C@H](OC)[C@@H](NC)[C@H](C)O4)[C@H](C)O3)[C@@H](C)/C=C/C=C3\CO[C@@H]4[C@H](O)C(C)=C[C@@H](C(=O)O1)[C@]34O)O2,,4.17 µM (active)

SMILES,outcome,AC50
COc1ccc(C(=CC(=O)N2CCOCC2)c2ccc(Cl)cc2)cc1OC,,4.3 µM (active)
C[N+]1(C)CCCCC1,inactive,
CCOP(=S)(OCC)Oc1cc(C)nc(C(C)C)n1,inactive,
CCCCN(CC)c1c([N+](=O)[O-])cc(C(F)(F)F)cc1[N+](=O)[O-],inactive,
CC(Oc1cccc(Cl)c1)C(=O)O (stereo unspecified),inactive,
CCCCSP(=O)(SCCCC)SCCCC,,31.5 µM (active)
CCCCOC(=O)c1ccccc1C(=O)O,inactive,
O=C(O)c1cc(Oc2ccc(C(F)(F)F)cc2Cl)ccc1[N+](=O)[O-],inactive,
COP(=O)(OC)SCn1c(=O)oc2cc(Cl)cnc21,,20 µM (active)
CNC(=O)ON=C(SC)C(=O)N(C)C,inactive,
CCOP(=S)(OCC)OC(Cl)C(Cl)(Cl)Cl (stereo unspecified),,28.6 µM (active)
CCCOc1nn(C(=O)NS(=O)(=O)c2ccccc2C(=O)OC)c(=O)n1C,inactive,
CSc1nnc(C(C)(C)C)c(=O)n1N,inactive,
CCOC(=O)CC(SP(=O)(OC)OC)C(=O)OCC (stereo unspecified),inactive,
CC(C)=CC1C(C(=O)OCN2C(=O)C3=C(CCCC3)C2=O)C1(C)C (stereo unspecified),,20 µM (active)
C#CC(C)(C)NC(=O)c1cc(Cl)cc(Cl)c1,inactive,
COP(=O)(OC)C(O)C(Cl)(Cl)Cl (stereo unspecified),inactive,
